# Source: PubChem
# KB-3-1 tox: KB-3-1 parental cell cytotoxicity | KB-3-1 viability, CellTiter-Glo ATP luminescence, 72 h | Potency, µM (titrated, usually from 46.1 µM), most hits filed as cytotoxic | 400,000 tested, 1.4% active; note: potency is the fitted concentration of half-maximal effect; % is set by controls: 0 for no effect and ±100 for the full control effect; nearly all actives have a fitted effect of over 60% in size
#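 Viability of parental KB-3-1 cells, measured by CellTiter-Glo luminescence, followed a 72 h incubation at 37 °C with pinned compounds in phenol-red-free DMEM containing 10% FBS.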
# SW480 rerep: DNA re-replication induction in SW480 cells | Potency, µM (series often up to 46.1 µM), inactives show at the top dose re-replication activation, hits mostly activators | AID 624297 | 340,000 tested, 1.8% active | SW480 DNA re-replication, Hoechst DNA content imaging, 48 h; note: potency is the fitted concentration of half-maximal effect; % of control where 0% means no effect; nearly all actives have a fitted effect of over 55% in size
#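 Cells (250 per well) received 23 nL compound or DMSO by pin tool and were kept 48 hr at 37 C, 5% CO2. Nuclei were then stained with Hoechst for 40 min and scanned for DNA content.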
# D3 antag: blocks the human D3 dopamine receptor. P35462. D3R cells, DiscoveRx beta-arrestin luminescence, antagonist mode; hits give low values. max response, negative = inhibition, %. 360,000 tested, 2.5% active. AID 652054; in the data active = max response below about -50%; inconclusive = no clear call, values can overlap the other calls; note: % is set by controls: 0 for no effect and ±100 for the full control effect
# Target sequence (P35462 whole entry, looked up): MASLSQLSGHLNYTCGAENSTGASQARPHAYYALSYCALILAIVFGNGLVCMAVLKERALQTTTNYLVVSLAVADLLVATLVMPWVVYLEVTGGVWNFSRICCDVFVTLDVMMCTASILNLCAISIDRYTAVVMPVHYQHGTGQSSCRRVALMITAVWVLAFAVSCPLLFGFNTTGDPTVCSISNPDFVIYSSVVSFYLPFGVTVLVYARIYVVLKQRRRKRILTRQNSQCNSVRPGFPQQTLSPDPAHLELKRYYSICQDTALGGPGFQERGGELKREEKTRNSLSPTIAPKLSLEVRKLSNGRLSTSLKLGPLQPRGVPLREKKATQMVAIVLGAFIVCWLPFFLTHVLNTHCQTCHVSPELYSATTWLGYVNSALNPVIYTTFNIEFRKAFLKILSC
#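 Cells plated overnight at 1500 cells/well, then exposed to library compounds with dopamine controls for 90 minutes at 37 degrees C. DiscoveRx reagent added for 30–60 minutes at room temperature; luminescence read, quantitative HTS format.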
# MCF10A rereplic: DNA re-replication induction in MCF 10a cells | AID 624296 | 350,000 tested, 2.9% active | Potency, µM (series often up to 46.1 µM), for the others: at the top dose activity, positive = re-replication, actives largely listed as activators | MCF 10A DNA re-replication, Hoechst nuclear intensity, 48 h; note: potency is the fitted concentration of half-maximal effect; % of control where 0% means no effect; nearly all actives have a fitted effect of over 50% in size
# KB-V1 MDR tox: KB-V1 MDR subline cytotoxicity. KB-V1 MDR cells viability, CellTiter-Glo, 72 h. Potency, µM (titrated, usually from 46.1 µM), actives largely listed as cytotoxic. 400,000 tested, 3.4% active; note: potency is the fitted concentration of half-maximal effect; % is set by controls: 0 for no effect and ±100 for the full control effect; nearly all actives have a fitted effect of over 60% in size
#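 Following 72 h at 37 degrees C with compound, KB-V1 cell viability was read by CellTiter-Glo luminescence, medium being phenol-red-free DMEM plus 10% FBS; concentration-response parameters came from normalized, curve-fitted qHTS data.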
# D3 ag: activates the human D3 dopamine receptor | P35462 | D3R DiscoveRx beta-arrestin cells, luminescence, 90 min | max activation, % | 410,000 tested, 0.58% active | AID 652048; in the data active = max activation above about 30%; note: 0% is about no effect
#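 Agonist mode: compounds and dopamine controls were applied to plated cells for 90 min at 37 degrees C after an overnight attachment at 1500 cells/well. Luminescent read-out followed 30 - 60 minutes at room temperature with DiscoveRx detection reagent.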
# Starred values were filed as active, the others as inactive; i = inactive; ? = inconclusive; . = no result shown; [ ] = dose if it differs, or a comment. In the library only some 8.9% were active in any assay of this set; here they are far more common. Unless noted, calls come from the whole dose curve; as a rule, active = well fitted curve in the direction sought with a large enough effect; inconclusive = small, poorly fitted or top-dose-only effect, or another doubt; inactive = no such curve, though single readings can be large; an effect the other way counts as inactive or inconclusive.
SMILES,KB-3-1 tox,SW480 rerep,D3 antag,MCF10A rereplic,KB-V1 MDR tox,D3 ag
CCc1cc(C(=O)NNC(=S)NCC2CCCO2)cs1 (configuration not stated),i,-11.1%,-53.5*,-7.0%,i,-1.6
CC(=O)Nc1ccc(NC(=O)C(C)OC(=O)CCCc2c[nH]c3ccccc23)cc1 (configuration not stated),i,6.51µM*,4.1,-9.6%,i,1.4
COc1ccc(-c2cc(C(=O)Nc3c(C)nn(Cc4ccc(C)cc4)c3C)no2)cc1OC,i,.,.,.,i,6.6
CCOC(=O)C(NC(C)=O)C(O)c1ccc([N+](=O)[O-])cc1 (configuration not stated),i,-1.9%,-5.3,-10.1%,?,-0.1
COc1ccccc1C(=O)N1CCC(N2CCN(c3ccccc3)CC2)CC1,i,-85.4%,-18.8,?,i,53.3*
CC(C)C(=O)Nc1ccc2nc(SCC(=O)N3CCc4ccccc43)sc2c1,?,.,.,.,?,3.2
CCCNC(=O)C1(C)CCCN(Cc2csc3ccccc23)C1 (configuration not stated),?,.,-52.9*,.,?,-10.1
COc1cc(OC)cc(-c2cc3nc(C)c(CCC(=O)NCc4ccc(Cl)cc4)c(C)n3n2)c1,i,.,.,.,i,-1.4
CCCOc1ccc(OC(=O)c2cn(-c3ccc(OC)cc3)c(=O)c3ccccc23)cc1,i,.,.,.,i,7.7
Cc1ccc(N(Cc2ccc(C(=O)NCCSc3ccccn3)cc2)S(C)(=O)=O)cc1C,i,0.9%,0.0,3.2%,20.6µM*,3.8
Clc1c(-c2ccccc2)nnn1-c1ccccc1,i,0.8%,-0.9,0.3%,i,-2.5
COc1cc2oc(=O)cc(-c3cccc(-c4ccc(C(F)(F)F)cc4)c3)c2c(OC)c1OC,i,0.4%,-19.1,?,i,7.9
CCOc1ccc(NC(=S)N2CCCN(Cc3cccc(Cl)c3)C2)cc1,i,?,-73.6*,?,i,-13.1
O=C(CN1CCN(c2ccccn2)CC1)N1c2ccccc2Sc2ccc(C(F)(F)F)cc21,?,?,-62.1*,23.4%,?,-8.6
Cc1nn(C(=O)c2c(F)cccc2F)c(C)c1S(=O)(=O)N1CCCCCC1,i,.,.,.,i,-0.9
Cc1ccc(C)c(N2CCN(CCCNC(=O)Cn3cccc3C(=O)c3ccccc3)CC2)c1,?,?,-67.6*,1.9%,i,-15.7
Cc1nc2c(ccc3nc(NC(=O)Cc4cccc5ccccc45)sc32)s1,i,11.8%,-26.7,?,i,-4.5
Nc1[nH]c(=O)nc2c1ncn2C1OC(CO)C(O)C1O (configuration not stated),i,.,.,.,i,.
O=C(Nc1ccc(Cl)cc1)c1ccc(OCC2CCCO2)cc1 (configuration not stated),?,-9.3%,10.9,-0.1%,13µM*,-7.3
Cc1cccc2sc(NNC(=O)c3cc(-c4cccs4)nc4ccccc34)nc12,?,?,126.4,18.4µM*,?,46.1*
COC(=O)Cc1c[nH]c2cccc(OCC(O)CN(Cc3ccc([N+](=O)[O-])cc3)C(C)(C)C)c12 (configuration not stated),i,8.0%,24.3,8.4%,5.8µM*,-8.3
Cc1cc(C)c(C2C(C#N)=C(N)Oc3n[nH]c(C)c32)cc1CN1CCOCC1 (configuration not stated),i,0.7%,-60.5*,20.1%,i,-63.6
Cc1ccc(C(=O)Nc2ccc(NC(=O)c3ccco3)c(C)c2)cc1,i,-7.6%,-5.5,-14.2%,?,-2.3
CCCn1c(N2CCN(CC(=O)NCc3cccs3)CC2)nc2ccccc21,i,1.3%,-66.6*,5.1%,i,-3.4
CC1Cc2cc(S(=O)(=O)CCC(=O)Nc3ccc(F)cc3Cl)ccc2N1C(=O)C1CC1 (configuration not stated),.,.,.,.,.,4.8
SMILES,KB-3-1 tox,SW480 rerep,D3 antag,MCF10A rereplic,KB-V1 MDR tox,D3 ag
COc1ccc(C(=O)Nc2nc(C)cs2)cc1S(=O)(=O)N1CCCC1,?,-9.5%,-16.6,7.2%,i,-5.5
CCCCCOC(=O)Nc1ccc(S(=O)(=O)Nc2cccc([N+](=O)[O-])c2)cc1,i,-0.1%,?,?,i,-18.0
COCc1nc2ccccc2n1Cc1ccc(C(C)(C)C)cc1,i,.,.,.,i,7.3
Cn1c(SCC(=O)NC2CC2)nnc1-c1cccs1,i,-4.9%,-5.7,2.2%,i,-10.7
O=C(CSc1nc(Nc2ccccc2)nc(N2CCOCC2)n1)Nc1ccc2c(c1)OCCO2,i,-2.6%,15.4,18.4µM*,i,2.2
O=C(Oc1c(CN2CCOCC2)cc(Cl)c2cccnc12)c1ccccc1Cl,?,17.5%,-65.1*,?,?,-18.1
Cc1cc(S(=O)(=O)N2CCN(c3ccc(F)cc3)CC2)ccc1-n1cnnn1,i,-95.8%,1.3,-11.7%,i,-4.2
CCOC(=O)/C=c1/s/c(=C/c2ccc3cc(OC)ccc3c2)c(=O)n1CC(=O)NCc1ccc2c(c1)OCO2,?,?,4.5,1.46µM*,i,-11.7
Cn1cc(Cl)c(C(=O)Nc2nc3ccccc3s2)n1,i,2.4%,-5.4,-12.3%,18.4µM*,-0.2
Cc1cc(C(=O)CCl)c(C)n1CCc1ccc(Cl)cc1,?,5.17µM*,-68.8*,16.4µM*,?,-17.1
CCc1ccc(CN2CCc3nc(Nc4ccc5c(c4)OCCO5)ncc3C2)cc1,i,.,.,.,?,-12.1
COc1cc2c(cc1OC)C(COc1ccccc1OC)N(C(=O)c1ccccc1OC)CC2 (configuration not stated),i,.,.,.,i,0.7
Cc1ccc(Nc2c(-c3ccc(N4CCOCC4)cc3)nc3cccc(C)n23)cc1,i,.,.,.,i,2.0
Cc1cc(C)cc(-n2ccnc(NCCc3ccccc3)c2=O)c1,i,.,.,.,i,1.1
CCOC(=O)c1sc(-c2ccc(Cl)cc2Cl)nc1O,i,20.6µM*,1.2,?,i,9.7
COc1ccc(Cl)cc1NC(=O)CCCS(=O)(=O)c1nc(-c2ccc(OC)c(OC)c2)cc(C(F)(F)F)n1,.,.,.,.,.,-22.2
COC(=O)C1=C(C)NC(C)=C(C(=O)OC(C)(C)CN(C)CCC(c2ccccc2)c2ccccc2)C1c1cccc([N+](=O)[O-])c1 (configuration not stated),.,11.9µM*,.,14.9%,.,-5.2
CCCNC(=O)Cn1c(=O)/c(=C/c2ccc(-c3ccc([N+](=O)[O-])cc3)o2)s/c1=C\C(=O)C(C)(C)C,?,7.31µM*,30.8,18.4µM*,i,11.4
CCN(CC)CCCNC(=O)c1ccc2c3n(nc2c1)-c1ccc(Cl)cc1CO3,i,21.8%,-116.4*,-3.9%,i,-65.7
Cc1ccc(N(CC(O)CN2CCCCC2)S(=O)(=O)c2ccccc2)cc1 (configuration not stated),i,2.4%,-77.1*,1.5%,i,-19.1
Cc1csc(NC(=O)CSc2nc3[nH]c(=O)cc(O)c3s2)n1,4.11µM*,?,6.9,9.2µM*,20.6µM*,-1.9
Clc1ccc2c(NCc3cccs3)ncnc2c1,?,0.7%,-2.9,6.8%,i,-0.2
